These results are taken from ChEMBL document CHEMBL3988442, “University of Dundee, Small-Polar-MMV Screening Library” (2021).

For some assays here: Results with a measured potency or affinity are listed apart.

Design in all cases: scale not given: direction of the effect not stated beside the values
In experiment [1] the target is Protein translocase subunit SecA (Escherichia coli (strain K12)) (UniProt P10408). Description: Assay to Identify E. coli SecA ATPase Inhibitors. The format is functional. Conditions: 30 µM.
Protein translocase subunit SecA (Escherichia coli (strain K12)), sequence (P10408 whole entry): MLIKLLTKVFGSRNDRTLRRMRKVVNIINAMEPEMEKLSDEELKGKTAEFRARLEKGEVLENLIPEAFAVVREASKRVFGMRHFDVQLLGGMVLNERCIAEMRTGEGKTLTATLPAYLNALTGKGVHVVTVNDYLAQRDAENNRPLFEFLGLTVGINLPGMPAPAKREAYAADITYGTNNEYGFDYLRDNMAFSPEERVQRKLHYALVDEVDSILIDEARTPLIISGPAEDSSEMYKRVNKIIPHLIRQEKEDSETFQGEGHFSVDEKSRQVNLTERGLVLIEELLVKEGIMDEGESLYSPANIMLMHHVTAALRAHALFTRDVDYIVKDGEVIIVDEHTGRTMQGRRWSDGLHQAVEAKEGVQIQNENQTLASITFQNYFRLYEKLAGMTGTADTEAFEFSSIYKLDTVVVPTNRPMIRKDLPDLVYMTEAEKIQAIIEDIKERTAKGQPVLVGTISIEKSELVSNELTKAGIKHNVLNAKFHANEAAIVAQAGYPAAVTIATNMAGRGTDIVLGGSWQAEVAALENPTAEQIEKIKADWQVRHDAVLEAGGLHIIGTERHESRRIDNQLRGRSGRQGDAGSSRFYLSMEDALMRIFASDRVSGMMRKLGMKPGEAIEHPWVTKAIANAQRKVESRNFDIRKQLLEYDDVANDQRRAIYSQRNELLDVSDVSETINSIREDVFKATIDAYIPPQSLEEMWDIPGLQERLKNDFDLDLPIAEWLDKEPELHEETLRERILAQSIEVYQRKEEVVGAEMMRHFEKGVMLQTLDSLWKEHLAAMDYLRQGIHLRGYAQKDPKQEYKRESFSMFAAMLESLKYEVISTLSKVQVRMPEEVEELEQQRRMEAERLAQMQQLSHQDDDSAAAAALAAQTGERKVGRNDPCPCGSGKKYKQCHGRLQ
Experiment [2] addresses T1, Ubiquitin-activating enzyme e1, putative (Leishmania donovani (strain BPK282A1)) (UniProt E9BSI1).
T1 sequence (whole entry): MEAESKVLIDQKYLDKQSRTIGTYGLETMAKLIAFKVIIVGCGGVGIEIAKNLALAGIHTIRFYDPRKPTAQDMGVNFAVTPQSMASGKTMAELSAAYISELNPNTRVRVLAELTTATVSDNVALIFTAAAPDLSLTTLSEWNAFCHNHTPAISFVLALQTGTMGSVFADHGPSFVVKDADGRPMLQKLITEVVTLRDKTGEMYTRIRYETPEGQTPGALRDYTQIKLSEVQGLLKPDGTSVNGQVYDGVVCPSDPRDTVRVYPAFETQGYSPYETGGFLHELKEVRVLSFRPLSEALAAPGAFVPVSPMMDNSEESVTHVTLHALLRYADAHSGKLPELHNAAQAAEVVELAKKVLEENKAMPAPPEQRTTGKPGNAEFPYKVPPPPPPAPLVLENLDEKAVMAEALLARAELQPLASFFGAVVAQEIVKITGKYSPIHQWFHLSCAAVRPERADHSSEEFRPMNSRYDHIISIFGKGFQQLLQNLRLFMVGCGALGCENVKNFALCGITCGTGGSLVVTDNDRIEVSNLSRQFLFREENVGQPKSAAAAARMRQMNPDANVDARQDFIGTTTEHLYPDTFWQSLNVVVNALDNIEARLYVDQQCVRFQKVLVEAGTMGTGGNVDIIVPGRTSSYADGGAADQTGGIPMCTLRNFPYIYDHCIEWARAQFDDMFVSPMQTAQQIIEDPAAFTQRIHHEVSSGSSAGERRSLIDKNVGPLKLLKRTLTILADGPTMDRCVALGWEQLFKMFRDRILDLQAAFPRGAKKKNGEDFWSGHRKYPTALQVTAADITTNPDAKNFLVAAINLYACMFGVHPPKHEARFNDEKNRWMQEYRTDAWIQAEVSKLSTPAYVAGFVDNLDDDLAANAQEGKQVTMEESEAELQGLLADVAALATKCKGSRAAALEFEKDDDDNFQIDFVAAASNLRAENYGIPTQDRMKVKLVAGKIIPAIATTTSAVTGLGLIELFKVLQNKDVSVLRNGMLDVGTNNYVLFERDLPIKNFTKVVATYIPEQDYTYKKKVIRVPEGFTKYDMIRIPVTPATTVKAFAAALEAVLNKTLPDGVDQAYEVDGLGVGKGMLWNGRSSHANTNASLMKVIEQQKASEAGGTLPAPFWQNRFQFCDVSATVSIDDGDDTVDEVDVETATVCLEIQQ
Description: Leishmania donovani Ubiquitin Activating Enzyme (LdE1). The format is functional. Conditions: 30 µM.

Experiment [3] deals with AMP-activated protein kinase, AMPK (Homo sapiens) (UniProt P54646+O43741+P54619+Q9UGJ0+Q9Y478+Q13131+Q9UGI9). Description: AMP-dependent Kinase enzyme assay. An in vitro enzyme assay that detects ADP turnover that is directly proportional to AMPK activity. This uses naive AMPK that is activated during the assay with MK-8722. The note with it: 30 µM. The format is functional.

Experiment [4] deals with Sialic acid-binding Ig-like lectin 9 (Homo sapiens) (UniProt Q9Y336). Description: Hs-Siglec9 ALPHAscreen SOP 20170721. Conditions: 10 µM. A general note: Bead proximity is the source of the signal in Alpha formats.
Sialic acid-binding Ig-like lectin 9 (Homo sapiens), sequence (Q9Y336 whole entry): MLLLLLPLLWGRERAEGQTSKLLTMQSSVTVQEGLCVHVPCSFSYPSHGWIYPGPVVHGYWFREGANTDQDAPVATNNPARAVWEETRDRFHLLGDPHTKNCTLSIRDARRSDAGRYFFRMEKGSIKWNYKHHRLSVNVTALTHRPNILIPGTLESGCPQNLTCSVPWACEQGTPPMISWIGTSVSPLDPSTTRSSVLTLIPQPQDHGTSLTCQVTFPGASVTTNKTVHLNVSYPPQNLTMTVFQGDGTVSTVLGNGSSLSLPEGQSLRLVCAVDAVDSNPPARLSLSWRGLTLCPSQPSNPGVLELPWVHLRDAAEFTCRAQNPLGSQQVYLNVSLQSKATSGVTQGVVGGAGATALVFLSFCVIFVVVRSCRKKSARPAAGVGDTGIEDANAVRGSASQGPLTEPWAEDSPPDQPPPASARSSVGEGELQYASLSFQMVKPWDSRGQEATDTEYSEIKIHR
The test system of the next experiment is Trypanosoma cruzi. Description: Trypanosoma cruzi phosphomannomutase and mannose-1-phosphate guanylyltransferase assay. The format is functional. Conditions: 10 µM.
Experiment [5] deals with T2, Arginase-2, mitochondrial (Homo sapiens) (UniProt P78540).
T2 sequence (whole entry): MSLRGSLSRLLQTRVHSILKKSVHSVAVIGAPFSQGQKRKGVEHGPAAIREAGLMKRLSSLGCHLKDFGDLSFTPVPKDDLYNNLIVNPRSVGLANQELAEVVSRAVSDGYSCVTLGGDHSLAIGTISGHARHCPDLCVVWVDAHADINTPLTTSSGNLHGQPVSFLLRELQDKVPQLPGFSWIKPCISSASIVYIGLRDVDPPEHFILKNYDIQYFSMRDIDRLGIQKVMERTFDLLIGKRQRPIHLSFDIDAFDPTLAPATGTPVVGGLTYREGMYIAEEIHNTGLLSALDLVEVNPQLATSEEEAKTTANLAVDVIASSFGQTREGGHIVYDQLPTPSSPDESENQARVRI
Description: in vitro enzyme assay to detect the production of urea directly proportional to the activity of Arginase II. Further: in the data most compounds retested in dose-response had high values. The format is functional. Conditions: 33.3 µM.

The target of experiment [6] is T3, Proteasome subunit beta (Trypanosoma cruzi) (UniProt O96673).
T3 sequence (whole entry): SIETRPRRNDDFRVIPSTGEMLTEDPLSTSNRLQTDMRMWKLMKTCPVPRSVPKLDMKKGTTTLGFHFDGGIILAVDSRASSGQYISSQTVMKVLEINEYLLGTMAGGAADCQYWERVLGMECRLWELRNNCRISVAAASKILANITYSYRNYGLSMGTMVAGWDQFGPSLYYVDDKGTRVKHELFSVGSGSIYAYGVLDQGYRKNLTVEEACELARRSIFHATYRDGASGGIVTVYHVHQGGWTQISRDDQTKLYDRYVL
Description: Trypanosoma cruzi proteasome chymotrypsin-like activity (TcProtChymo) assay. Further: in the data most compounds retested in dose-response had high values. The format is functional. The note with it: 9.37 µM.

For another experiment, the species on record is Homo sapiens. Description: To identify inhibition of the IFN signalling (Jak-Stat) pathway via expression of an eGFP reporter gene under the control of an IFN-stimulated response element (ISRE) containing MxA promoter. The format is functional. Conditions: 30 µM. Background: A reporter such as luciferase makes a cellular process visible.
For experiment [7], the target named is T4, Tyrosyl-tRNA synthetase, putative (Trypanosoma cruzi (strain CL Brener)) (UniProt Q4DSP6).
T4 sequence (whole entry): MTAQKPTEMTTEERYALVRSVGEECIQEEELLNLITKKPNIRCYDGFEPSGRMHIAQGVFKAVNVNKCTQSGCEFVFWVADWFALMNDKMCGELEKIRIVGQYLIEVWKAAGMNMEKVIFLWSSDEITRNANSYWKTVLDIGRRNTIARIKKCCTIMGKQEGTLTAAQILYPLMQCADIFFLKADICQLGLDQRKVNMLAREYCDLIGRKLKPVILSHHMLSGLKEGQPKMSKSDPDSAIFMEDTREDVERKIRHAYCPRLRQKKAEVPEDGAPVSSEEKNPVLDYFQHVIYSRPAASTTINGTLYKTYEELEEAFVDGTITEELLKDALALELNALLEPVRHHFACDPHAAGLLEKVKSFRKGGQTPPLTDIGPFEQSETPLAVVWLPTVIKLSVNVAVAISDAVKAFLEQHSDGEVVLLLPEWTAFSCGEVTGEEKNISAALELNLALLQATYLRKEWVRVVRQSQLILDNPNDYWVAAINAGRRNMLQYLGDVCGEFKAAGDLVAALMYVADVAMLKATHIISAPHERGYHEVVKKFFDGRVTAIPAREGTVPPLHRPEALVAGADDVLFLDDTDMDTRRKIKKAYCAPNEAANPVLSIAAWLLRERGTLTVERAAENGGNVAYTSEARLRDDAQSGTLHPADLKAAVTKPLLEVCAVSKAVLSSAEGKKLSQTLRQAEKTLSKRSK
Description: Trypanosoma cruzi tyrosyl tRNA synthetase (TcYRS) _High Tyrosine SOP. Further: in the data most compounds retested in dose-response had high values. The format is functional. Conditions: 30 µM.

In experiment [8] the target is T4, Tyrosyl-tRNA synthetase, putative (Trypanosoma cruzi (strain CL Brener)). Description: Trypanosoma cruzi tyrosyl tRNA synthetase (TcYRS) SOP. The format is functional. Conditions: 30 µM.
Experiment [9] concerns the target Chromo domain-containing protein 1 (Saccharomyces cerevisiae (strain ATCC 204508 / S288c) (Baker's yeast)) (UniProt P32657). Description: ScCHD-1 Enzyme Inhibition Assay. Further: in the data most compounds retested in dose-response had high values. The format is functional. Conditions: 30 µM.

Chromo domain-containing protein 1 (Saccharomyces cerevisiae (strain ATCC 204508 / S288c) (Baker's yeast)), sequence (P32657 whole entry, the tested form may be a part): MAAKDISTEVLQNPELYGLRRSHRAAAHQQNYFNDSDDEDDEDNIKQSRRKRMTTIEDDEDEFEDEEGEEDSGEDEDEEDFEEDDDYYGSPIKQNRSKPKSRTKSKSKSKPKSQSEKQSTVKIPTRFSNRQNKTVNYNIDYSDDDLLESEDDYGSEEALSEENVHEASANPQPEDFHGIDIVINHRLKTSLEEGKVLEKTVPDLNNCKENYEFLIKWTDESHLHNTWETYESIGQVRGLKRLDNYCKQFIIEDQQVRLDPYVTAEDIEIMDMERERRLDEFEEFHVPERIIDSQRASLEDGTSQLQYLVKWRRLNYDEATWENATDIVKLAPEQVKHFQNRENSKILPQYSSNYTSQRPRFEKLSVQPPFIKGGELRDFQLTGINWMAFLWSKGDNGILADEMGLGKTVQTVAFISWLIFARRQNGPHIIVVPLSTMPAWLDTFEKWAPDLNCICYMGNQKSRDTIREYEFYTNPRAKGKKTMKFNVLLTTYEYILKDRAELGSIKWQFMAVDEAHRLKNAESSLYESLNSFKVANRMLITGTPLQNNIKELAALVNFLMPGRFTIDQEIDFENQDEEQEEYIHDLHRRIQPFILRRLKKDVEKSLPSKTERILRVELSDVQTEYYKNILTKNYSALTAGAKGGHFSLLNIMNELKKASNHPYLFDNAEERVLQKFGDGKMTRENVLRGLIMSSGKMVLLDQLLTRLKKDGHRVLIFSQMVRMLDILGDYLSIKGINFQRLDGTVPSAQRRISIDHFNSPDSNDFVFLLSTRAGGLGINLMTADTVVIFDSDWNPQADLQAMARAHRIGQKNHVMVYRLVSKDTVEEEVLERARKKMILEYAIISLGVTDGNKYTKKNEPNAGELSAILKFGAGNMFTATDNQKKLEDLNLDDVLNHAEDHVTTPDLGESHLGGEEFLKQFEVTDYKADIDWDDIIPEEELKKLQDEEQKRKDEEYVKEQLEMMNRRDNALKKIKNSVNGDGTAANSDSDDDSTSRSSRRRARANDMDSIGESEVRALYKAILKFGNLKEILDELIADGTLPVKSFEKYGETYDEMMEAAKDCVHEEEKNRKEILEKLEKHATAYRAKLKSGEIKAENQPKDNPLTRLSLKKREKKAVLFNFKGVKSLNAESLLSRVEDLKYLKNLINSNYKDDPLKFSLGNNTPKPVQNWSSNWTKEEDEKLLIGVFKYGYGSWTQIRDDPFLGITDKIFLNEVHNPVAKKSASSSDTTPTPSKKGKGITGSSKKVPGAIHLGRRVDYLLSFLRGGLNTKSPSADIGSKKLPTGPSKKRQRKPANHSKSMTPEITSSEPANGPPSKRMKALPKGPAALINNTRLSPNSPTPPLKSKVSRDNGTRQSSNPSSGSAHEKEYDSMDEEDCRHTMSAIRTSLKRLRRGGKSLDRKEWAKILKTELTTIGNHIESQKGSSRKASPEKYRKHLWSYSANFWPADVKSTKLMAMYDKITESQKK

For the compound `Cc1c(C2CCCN(C(=O)C3CC3)C2)n2c(nc1=O)CCC2` (stereo not given), the Percent Effect in [1] was -7.83%; in [2], 23%; in [3], 2.41%; in [4], -4.63%; in the experiment on Trypanosoma cruzi it was -0.593%; in experiment [5], 0.232%. The Percent Effect is 15.4% in [6]; 3.94% in the experiment filed under Homo sapiens; 4.3% in experiment [7]; 11.7% in experiment [8]; -11% in [9].

Turning to `Cn1ccnc1-c1ccccc1C(=O)N1CCc2c(nc(N)[nH]c2=O)C1`, the Percent Effect in experiment [1] was -3.72%; in experiment [2], 7.79%; in experiment [3], 3.19%; in experiment [4], 4.47%; with Trypanosoma cruzi it was -2.06%; in [5] it was -6.9%. In addition, the Percent Effect in [6] worked out at 16.8%; in the experiment listed under Homo sapiens, 5.31%; in experiment [7], 4.3%; in experiment [8], 11.1%; in experiment [9], 3.09%.

Take `O=S(=O)(CCNCc1cccc2c1OCCO2)N1CCOCC1`: the Percent Effect in experiment [1] is 0.589%; in experiment [2], 10.8%; in experiment [3], -8.76%; in experiment [4] it was 1%; in the experiment with Trypanosoma cruzi, -0.965%; in experiment [5], -0.476%. Moreover, the Percent Effect is 9.14% in [6]; 24.3% in the experiment listed under Homo sapiens; 5.82% in experiment [7]; 4.88% in experiment [8]; -2.36% in experiment [9].

Turning to `CN(C)C(=O)CNC(=O)Nc1cccc(Cl)c1SC(F)F`, the Percent Effect in [1] is -3.28%; in experiment [2], 1.39%; in experiment [3] it was 2.42%; in experiment [4], 11.5%; in the experiment on Trypanosoma cruzi, -7.09%; in experiment [5], 1.77%. In addition, the Percent Effect is 1.05% in [6]; -0.391% in the experiment listed under Homo sapiens; 1.05% in experiment [7]; -2.56% in experiment [8]; 0.00979% in experiment [9].

Turning to `Cc1ccc(N2CCCC(NCC(=O)NCC3CC3)C2)nn1` (stereo not given), the Percent Effect in experiment [1] was -4.97%; in experiment [2], 6.33%; in [3] it was -6.37%; in experiment [4], 2.61%; with Trypanosoma cruzi it was 1.13%; in experiment [5], -1.94%. Also, the Percent Effect is 15.8% in [6]; -5.61% in the experiment filed under Homo sapiens; 7.29% in [7]; 15.2% in experiment [8]; -25.7% in experiment [9].

For `CC(Cc1ccco1)NC(=O)Nc1ccc(N2CCOCC2)nc1` (stereo not given), the Percent Effect in [1] is -3.25%; in [2] it was 15.8%; in experiment [3] it was -15.8%; in experiment [4] it was 11.3%; in the experiment on Trypanosoma cruzi, 1.5%; in experiment [5] it was 0.383%. The Percent Effect was 11.2% in experiment [6]; -9.28% in the experiment filed under Homo sapiens; 3.43% in experiment [7]; 19.5% in [8]; -11.4% in [9].

For `Cc1cnc(N)c(C(=O)C2CCN(C(=O)c3ccccc3F)CC2)c1`, the Percent Effect in experiment [1] is -7.77%; in [2], 13.3%; in experiment [3] it was 4.93%; in experiment [4], 7.45%; with Trypanosoma cruzi it was 2.76%; in experiment [5], -2.56%. For the same compound, the Percent Effect in experiment [6] was 6.26%; in the experiment filed under Homo sapiens, 33%; in [7] it was 7.45%; in experiment [8] it was 8.97%; in experiment [9], -6.49%.

As to `O=c1[nH]c2nc(N3CCSCC3)ncc2c(=O)n1-c1cccc(F)c1`, the Percent Effect in [1] was -3.04%; in experiment [2], 7.89%; in [3], 7.15%; in experiment [4], -1.69%; in the experiment on Trypanosoma cruzi, -1.46%; in [5], 5.92%. Also, the Percent Effect in experiment [6] is 15.4%; in the experiment listed under Homo sapiens, 9.74%; in experiment [7], 3.19%; in experiment [8], 10.4%; in experiment [9], -0.88%.

In the case of `CCOC(=O)CCC(=O)NC(C)c1ccc(NC(=O)CC)cc1` (stereo not given), the Percent Effect in experiment [1] was -1.67%; in [2], 7.89%; in experiment [3] it was 2.06%; in experiment [4], -5.73%; with Trypanosoma cruzi, -1.66%; in experiment [5], 1.18%. Moreover, the Percent Effect is 9.88% in experiment [6]; 6.92% in the experiment filed under Homo sapiens; 6.38% in experiment [7]; 13% in [8]; -3.37% in experiment [9].

For `Cc1nc(CN(C)C2CCCN(c3cccnn3)C2)no1` (stereo not given), the Percent Effect was -0.0171% in experiment [1]; 20.8% in experiment [2]; -7.88% in experiment [3]; 0.261% in experiment [4]; -3.18% with Trypanosoma cruzi; 5.34% in experiment [5]. Besides, the Percent Effect in experiment [6] is 9.29%; in the experiment listed under Homo sapiens, 37.1%; in [7], 4.85%; in [8] it was 0%; in experiment [9], -5.56%.
